# Publication PMC5700166
# What was measured:
# [1] = biological target: T1, GST-Nv-NF-kB (Ser allele) (Nematostella vectensis, UniProt A7UNT2 2-411); assay: protein-binding microarray (PBM); PBM: ~300 nM protein, 6 mM HEPES pH 7.8, 80 mM KCl, 0.5 mM EDTA, 0.5 mM EGTA, 6% glycerol, 35 ng/ul poly-dIdC, 1% milk, 1 h, room temperature; Ap Aiptasia and Nv Nematostella (sea anemones) / Co Capsaspora / Aq Amphimedon (sponge) / Dm Drosophila / Hu human; RHD is the Rel homology domain; high values mean tight binding; settings: dsDNA, one strand shown
# T1 sequence: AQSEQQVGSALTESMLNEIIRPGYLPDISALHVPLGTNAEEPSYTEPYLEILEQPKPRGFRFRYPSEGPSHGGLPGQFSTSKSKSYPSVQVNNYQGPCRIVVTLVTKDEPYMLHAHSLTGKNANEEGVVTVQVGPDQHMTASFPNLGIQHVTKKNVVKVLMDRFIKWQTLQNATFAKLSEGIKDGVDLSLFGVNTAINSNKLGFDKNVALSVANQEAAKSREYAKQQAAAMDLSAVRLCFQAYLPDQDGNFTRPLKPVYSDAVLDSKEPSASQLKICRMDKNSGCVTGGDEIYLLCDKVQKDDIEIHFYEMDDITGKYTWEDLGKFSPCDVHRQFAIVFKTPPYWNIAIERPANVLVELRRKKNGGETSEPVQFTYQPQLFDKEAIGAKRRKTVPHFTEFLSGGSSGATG
# [2] = biological target: GST-Hu-p50 (Homo sapiens, UniProt P19838 7-356); assay: as above; settings: dsDNA, one strand shown
# GST-Hu-p50, sequence (P19838 7-356): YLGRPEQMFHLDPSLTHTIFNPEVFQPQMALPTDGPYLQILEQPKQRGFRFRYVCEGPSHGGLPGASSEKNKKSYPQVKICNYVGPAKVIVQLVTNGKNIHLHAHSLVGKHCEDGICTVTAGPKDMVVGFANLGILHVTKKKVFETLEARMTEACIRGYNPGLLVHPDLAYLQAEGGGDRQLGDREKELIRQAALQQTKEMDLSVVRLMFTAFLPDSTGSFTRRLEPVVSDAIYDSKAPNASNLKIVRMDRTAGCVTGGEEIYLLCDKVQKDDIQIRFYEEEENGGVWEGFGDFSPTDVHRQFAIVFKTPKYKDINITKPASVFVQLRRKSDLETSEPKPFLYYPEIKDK
Sequence,binding signal [1] [z-score],binding signal [2] [z-score]
CCGATTAACATCAGGAGTTTACCTGATGTTAATCGGGTCTTGATTCGCTTGACGCTGCTG,2.03,1.4
CCGATTAACATCAGGGGTCCCCATGATGTTAATCGGGTCTTGATTCGCTTGACGCTGCTG,1.95,2.54
CCGATTAACATCAATTCCCAAGGTGATGTTAATCGGGTCTTGATTCGCTTGACGCTGCTG,2.02,2.13
CCGATTAACATCAGATTTCCCACTGATGTTAATCGGGTCTTGATTCGCTTGACGCTGCTG,3.83,2.99
CCGATTAACATCAATACACCCCCTGATGTTAATCGGGTCTTGATTCGCTTGACGCTGCTG,4.34,4.34
CCGATTAACATCAAAAAGTTCCCTGATGTTAATCGGGTCTTGATTCGCTTGACGCTGCTG,5.17,4.09
CCGATTAACATCAAAATCACCCCTGATGTTAATCGGGTCTTGATTCGCTTGACGCTGCTG,3.66,–
CCGATTAACATCACGGAAAAACCTGATGTTAATCGGGTCTTGATTCGCTTGACGCTGCTG,1.31,–
CCGATTAACATCACATTGTCCCCTGATGTTAATCGGGTCTTGATTCGCTTGACGCTGCTG,5.06,3.52
CCGATTAACATCAGGGAAAAGAATGATGTTAATCGGGTCTTGATTCGCTTGACGCTGCTG,4.96,2.53
CCGATTAACATCAGGAATCCCTATGATGTTAATCGGGTCTTGATTCGCTTGACGCTGCTG,1.72,1.89
CCGATTAACATCAAAATTCCCGTTGATGTTAATCGGGTCTTGATTCGCTTGACGCTGCTG,6.44,–
CCGATTAACATCACGGAATACCCTGATGTTAATCGGGTCTTGATTCGCTTGACGCTGCTG,3.97,3.41
CCGATTAACATCAACCACCCCCCTGATGTTAATCGGGTCTTGATTCGCTTGACGCTGCTG,3.31,4.14
